In PMC7862700, “An all-to-all approach to the identification of sequence-specific readers for epigenetic DNA modifications on cytosine”:

Legend:
Assay in all cases: DAPPL (digital affinity profiling via proximity ligation, sequencing); 10 mM Tris-HCl pH 7.5, 50 mM NaCl, 1 mM DTT, 4% glycerol, room temperature, 30 min; GST-TFs on glutathione beads, 16-mer random dsDNA library, 0.1% formaldehyde crosslink after washing; high values mean tight binding
[1] = target: T1, FEV (Homo sapiens, UniProt Q99581 1-238); details: protein: recombinant; tags: N-terminal GST; dsDNA, one strand shown
T1 sequence: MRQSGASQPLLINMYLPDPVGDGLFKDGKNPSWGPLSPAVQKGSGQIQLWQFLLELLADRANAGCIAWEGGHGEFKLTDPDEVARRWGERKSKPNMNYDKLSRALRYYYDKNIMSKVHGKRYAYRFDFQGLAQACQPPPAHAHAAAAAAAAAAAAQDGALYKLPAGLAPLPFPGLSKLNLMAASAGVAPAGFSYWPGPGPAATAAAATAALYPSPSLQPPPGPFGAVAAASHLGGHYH
Method in brief: (§1)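 Human transcription factors fused to GST were expressed in yeast, captured on glutathione beads, given DNA barcodes and pooled with a GST-only negative control. Pools were incubated with 200 nmole of a 16-mer random double-stranded DNA library in Tris/NaCl/DTT/glycerol buffer at room temperature for 30 min. They were then washed, crosslinked with 0.1% formaldehyde, proximity-ligated (BsaI/T4 ligase, 1 h, 37 °C), PCR-amplified and sequenced on an Illumina NextSeq500. Binding signal is each 6-mer's read frequency for a factor divided by its frequency for the GST control.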

[2] = target: ETV5 (Homo sapiens, UniProt P41161 1-510); details: protein: recombinant; tags: N-terminal GST; dsDNA, one strand shown
Method in brief: as §1

[3] = target: HSF1 (Homo sapiens, UniProt Q00613 1-529); details: protein: recombinant; tags: N-terminal GST; chain copies: 3; dsDNA, one strand shown
Method in brief: as §1

[4] = target: T2, SPIC (Homo sapiens, UniProt Q8N5J4 1-248); details: protein: recombinant; tags: N-terminal GST; dsDNA, one strand shown
T2 sequence: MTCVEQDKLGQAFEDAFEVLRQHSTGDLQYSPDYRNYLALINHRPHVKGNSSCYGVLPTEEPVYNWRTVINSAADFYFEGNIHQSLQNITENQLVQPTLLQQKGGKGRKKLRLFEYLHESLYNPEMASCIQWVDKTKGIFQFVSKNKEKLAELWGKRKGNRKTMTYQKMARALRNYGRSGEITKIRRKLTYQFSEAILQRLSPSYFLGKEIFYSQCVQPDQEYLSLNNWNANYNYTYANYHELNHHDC
Method in brief: as §1

[5] = target: ELF4 (Homo sapiens, UniProt Q99607 1-663); details: protein: recombinant; tags: N-terminal GST; dsDNA, one strand shown
Method in brief: as §1

[6] = target: T3, ELK4 (Homo sapiens, UniProt P28324-2 1-405); details: protein: recombinant; tags: N-terminal GST; dsDNA, one strand shown
T3 sequence: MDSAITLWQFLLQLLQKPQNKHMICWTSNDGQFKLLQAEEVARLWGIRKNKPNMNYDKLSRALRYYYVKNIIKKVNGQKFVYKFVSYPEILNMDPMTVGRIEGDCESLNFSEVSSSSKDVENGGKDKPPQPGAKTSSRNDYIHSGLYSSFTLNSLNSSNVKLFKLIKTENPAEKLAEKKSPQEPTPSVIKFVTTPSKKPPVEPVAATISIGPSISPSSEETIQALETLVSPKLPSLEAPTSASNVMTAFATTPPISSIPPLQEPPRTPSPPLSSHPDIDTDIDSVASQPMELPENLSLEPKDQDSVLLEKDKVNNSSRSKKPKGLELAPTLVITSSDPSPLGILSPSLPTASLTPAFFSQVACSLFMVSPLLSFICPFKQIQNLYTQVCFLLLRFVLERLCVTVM
Method in brief: as §1

[7] = target: T4, ETV2 (Homo sapiens, UniProt O00321 1-342); details: protein: recombinant; tags: N-terminal GST; dsDNA, one strand shown
T4 sequence: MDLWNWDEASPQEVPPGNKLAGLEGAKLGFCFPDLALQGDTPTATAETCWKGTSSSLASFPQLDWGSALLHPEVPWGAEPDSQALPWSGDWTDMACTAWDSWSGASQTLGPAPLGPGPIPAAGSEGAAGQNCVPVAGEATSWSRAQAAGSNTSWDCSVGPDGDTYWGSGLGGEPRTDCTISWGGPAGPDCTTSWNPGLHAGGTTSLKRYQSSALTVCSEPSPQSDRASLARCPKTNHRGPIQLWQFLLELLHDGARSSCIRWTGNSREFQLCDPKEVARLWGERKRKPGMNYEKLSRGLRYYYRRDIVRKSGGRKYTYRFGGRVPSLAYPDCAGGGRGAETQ
Method in brief: as §1

[8] = target: T5, ELF3 (Homo sapiens, UniProt P78545 1-371); details: protein: recombinant; tags: N-terminal GST; dsDNA, one strand shown
T5 sequence: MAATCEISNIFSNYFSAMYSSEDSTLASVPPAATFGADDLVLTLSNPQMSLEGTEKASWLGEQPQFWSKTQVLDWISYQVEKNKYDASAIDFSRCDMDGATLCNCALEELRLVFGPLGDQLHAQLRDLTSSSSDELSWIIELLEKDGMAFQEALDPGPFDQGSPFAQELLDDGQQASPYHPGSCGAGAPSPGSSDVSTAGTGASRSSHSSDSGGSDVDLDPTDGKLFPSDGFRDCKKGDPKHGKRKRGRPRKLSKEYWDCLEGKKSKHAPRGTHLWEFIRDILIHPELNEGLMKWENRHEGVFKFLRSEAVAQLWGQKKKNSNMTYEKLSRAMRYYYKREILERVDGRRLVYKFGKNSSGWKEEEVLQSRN
Method in brief: as §1

[9] = target: CRX (Homo sapiens, UniProt O43186 1-299); details: protein: recombinant; tags: N-terminal GST; dsDNA, one strand shown
Method in brief: as §1

[10] = target: ETV1 (Homo sapiens, UniProt P50549 1-477); details: protein: recombinant; tags: N-terminal GST; dsDNA, one strand shown
Method in brief: as §1

[11] = target: T6, ERF (Homo sapiens, UniProt P50548 1-548); details: protein: recombinant; tags: N-terminal GST; dsDNA, one strand shown
T6 sequence: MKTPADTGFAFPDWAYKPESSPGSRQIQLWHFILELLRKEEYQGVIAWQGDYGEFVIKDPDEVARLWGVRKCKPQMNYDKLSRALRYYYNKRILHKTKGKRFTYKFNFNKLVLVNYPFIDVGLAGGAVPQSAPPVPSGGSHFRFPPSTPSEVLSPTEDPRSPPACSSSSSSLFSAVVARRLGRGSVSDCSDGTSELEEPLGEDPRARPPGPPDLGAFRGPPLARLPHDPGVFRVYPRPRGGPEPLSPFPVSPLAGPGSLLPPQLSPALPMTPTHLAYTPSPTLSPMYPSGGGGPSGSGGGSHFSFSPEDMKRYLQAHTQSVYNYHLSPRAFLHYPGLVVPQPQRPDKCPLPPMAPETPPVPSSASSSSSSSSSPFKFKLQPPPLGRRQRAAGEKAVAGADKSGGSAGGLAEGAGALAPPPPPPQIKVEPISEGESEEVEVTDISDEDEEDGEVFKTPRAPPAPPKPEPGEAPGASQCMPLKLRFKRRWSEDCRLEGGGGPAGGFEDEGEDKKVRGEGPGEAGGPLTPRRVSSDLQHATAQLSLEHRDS
Method in brief: as §1

[12] = target: T7, ETV3L (Homo sapiens, UniProt Q6ZN32 1-361); details: protein: recombinant; tags: N-terminal GST; dsDNA, one strand shown
T7 sequence: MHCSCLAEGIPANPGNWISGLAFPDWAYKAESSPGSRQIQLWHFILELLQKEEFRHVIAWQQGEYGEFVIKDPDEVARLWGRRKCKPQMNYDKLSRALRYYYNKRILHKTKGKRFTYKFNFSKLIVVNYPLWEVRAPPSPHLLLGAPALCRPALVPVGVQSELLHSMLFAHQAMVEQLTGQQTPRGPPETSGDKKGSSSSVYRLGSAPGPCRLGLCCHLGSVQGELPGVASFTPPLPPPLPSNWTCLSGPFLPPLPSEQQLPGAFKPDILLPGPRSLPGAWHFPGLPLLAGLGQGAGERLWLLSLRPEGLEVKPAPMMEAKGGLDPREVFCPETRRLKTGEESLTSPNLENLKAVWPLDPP
Method in brief: as §1

[13] = target: T8, ETS2 (Homo sapiens, UniProt P15036 1-469); details: protein: recombinant; tags: N-terminal GST; dsDNA, one strand shown
T8 sequence: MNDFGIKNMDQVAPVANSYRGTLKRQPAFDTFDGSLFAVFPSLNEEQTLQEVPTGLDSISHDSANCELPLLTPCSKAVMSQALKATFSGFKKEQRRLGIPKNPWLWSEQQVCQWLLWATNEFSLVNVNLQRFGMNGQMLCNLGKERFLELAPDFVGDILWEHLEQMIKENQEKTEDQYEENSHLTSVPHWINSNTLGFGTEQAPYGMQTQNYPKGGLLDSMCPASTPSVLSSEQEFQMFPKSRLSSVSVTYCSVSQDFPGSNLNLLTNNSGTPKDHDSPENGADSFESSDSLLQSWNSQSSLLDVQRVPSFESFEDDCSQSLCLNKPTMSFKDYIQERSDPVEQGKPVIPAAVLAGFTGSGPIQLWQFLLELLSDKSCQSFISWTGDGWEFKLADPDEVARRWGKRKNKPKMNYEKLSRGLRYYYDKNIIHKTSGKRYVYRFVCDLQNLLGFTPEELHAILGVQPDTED
Method in brief: as §1

[14] = target: T9, SPDEF (Homo sapiens, UniProt O95238 1-335); details: protein: recombinant; tags: N-terminal GST; dsDNA, one strand shown
T9 sequence: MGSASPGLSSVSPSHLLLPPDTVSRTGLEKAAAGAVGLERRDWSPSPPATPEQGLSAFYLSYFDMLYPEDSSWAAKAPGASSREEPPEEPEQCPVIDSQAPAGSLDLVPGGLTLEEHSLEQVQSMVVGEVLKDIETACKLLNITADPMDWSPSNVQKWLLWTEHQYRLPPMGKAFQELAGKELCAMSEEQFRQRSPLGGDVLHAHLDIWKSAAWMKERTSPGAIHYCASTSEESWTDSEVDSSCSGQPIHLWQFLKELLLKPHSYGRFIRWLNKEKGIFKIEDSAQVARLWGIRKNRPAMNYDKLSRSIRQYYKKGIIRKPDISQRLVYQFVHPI
Method in brief: as §1

[15] = target: T10, ETV7 (Homo sapiens, UniProt Q9Y603 1-341); details: protein: recombinant; tags: N-terminal GST; dsDNA, one strand shown
T10 sequence: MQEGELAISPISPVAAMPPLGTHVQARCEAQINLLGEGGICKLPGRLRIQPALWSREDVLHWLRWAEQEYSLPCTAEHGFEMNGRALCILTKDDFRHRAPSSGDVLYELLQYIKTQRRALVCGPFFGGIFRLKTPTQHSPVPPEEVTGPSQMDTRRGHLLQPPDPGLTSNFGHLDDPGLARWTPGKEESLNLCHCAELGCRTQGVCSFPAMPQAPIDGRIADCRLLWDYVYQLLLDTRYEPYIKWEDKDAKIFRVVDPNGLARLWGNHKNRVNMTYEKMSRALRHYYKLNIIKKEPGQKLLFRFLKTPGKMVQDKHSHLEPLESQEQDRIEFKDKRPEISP
Method in brief: as §1

[16] = target: T11, ELF5 (Homo sapiens, UniProt Q9UKW6-2 1-255); details: protein: recombinant; tags: N-terminal GST; dsDNA, one strand shown
T11 sequence: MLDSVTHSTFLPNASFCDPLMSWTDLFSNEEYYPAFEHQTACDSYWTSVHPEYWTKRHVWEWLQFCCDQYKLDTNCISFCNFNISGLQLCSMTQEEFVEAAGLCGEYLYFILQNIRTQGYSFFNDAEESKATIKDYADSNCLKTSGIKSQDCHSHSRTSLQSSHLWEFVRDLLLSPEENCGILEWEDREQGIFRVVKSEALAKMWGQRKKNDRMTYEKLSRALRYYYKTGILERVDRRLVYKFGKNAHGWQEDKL
Method in brief: as §1

[17] = target: T12, ETV3 (Homo sapiens, UniProt P41162-2 1-143); details: protein: recombinant; tags: N-terminal GST; dsDNA, one strand shown
T12 sequence: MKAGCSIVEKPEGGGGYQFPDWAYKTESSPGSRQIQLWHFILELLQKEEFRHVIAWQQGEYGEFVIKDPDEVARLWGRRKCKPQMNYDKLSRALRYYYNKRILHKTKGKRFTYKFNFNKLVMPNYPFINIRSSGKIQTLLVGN
Method in brief: as §1

[18] = target: ETV6 (Homo sapiens, UniProt P41212 1-452); details: protein: recombinant; tags: N-terminal GST; dsDNA, one strand shown
Method in brief: as §1

ETV5, sequence (P41161 whole entry): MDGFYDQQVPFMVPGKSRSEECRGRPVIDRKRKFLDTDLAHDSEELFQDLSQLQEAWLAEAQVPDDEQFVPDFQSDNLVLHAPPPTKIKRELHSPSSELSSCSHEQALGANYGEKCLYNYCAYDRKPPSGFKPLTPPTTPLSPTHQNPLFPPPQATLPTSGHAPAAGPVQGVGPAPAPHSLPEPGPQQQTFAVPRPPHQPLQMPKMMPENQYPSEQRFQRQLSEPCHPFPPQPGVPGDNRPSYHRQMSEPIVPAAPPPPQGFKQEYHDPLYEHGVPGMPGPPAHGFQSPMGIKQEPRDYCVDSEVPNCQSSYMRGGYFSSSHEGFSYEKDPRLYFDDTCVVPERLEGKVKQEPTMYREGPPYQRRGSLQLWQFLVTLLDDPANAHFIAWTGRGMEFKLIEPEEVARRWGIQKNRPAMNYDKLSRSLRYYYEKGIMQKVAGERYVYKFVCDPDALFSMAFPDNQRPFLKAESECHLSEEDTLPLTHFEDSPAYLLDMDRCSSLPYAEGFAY
ETV6, sequence (P41212 whole entry): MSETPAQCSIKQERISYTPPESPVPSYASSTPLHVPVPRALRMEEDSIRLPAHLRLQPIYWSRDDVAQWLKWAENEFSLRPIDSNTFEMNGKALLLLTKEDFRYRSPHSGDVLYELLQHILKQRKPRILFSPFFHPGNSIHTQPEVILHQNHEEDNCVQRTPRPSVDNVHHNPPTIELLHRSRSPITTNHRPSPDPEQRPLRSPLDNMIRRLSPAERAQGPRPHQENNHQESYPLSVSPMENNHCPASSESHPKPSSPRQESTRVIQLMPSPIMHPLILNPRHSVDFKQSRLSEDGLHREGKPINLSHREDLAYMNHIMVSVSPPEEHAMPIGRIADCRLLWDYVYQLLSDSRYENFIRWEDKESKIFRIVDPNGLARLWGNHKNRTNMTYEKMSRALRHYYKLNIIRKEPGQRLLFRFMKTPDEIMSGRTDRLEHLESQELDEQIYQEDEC
ETV1, sequence (P50549 whole entry): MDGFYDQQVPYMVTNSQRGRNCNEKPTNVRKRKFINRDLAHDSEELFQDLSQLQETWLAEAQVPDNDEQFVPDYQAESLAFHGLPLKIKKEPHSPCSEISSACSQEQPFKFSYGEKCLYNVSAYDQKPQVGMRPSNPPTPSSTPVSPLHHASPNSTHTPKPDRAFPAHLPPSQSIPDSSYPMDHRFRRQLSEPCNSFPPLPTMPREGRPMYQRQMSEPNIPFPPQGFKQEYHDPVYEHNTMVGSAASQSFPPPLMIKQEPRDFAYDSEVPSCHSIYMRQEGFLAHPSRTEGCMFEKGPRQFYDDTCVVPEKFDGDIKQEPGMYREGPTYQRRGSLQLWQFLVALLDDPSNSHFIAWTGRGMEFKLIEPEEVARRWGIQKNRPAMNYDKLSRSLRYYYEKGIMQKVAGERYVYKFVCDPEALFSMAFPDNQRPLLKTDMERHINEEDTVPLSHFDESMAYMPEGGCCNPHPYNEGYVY
ELF4, sequence (Q99607 whole entry): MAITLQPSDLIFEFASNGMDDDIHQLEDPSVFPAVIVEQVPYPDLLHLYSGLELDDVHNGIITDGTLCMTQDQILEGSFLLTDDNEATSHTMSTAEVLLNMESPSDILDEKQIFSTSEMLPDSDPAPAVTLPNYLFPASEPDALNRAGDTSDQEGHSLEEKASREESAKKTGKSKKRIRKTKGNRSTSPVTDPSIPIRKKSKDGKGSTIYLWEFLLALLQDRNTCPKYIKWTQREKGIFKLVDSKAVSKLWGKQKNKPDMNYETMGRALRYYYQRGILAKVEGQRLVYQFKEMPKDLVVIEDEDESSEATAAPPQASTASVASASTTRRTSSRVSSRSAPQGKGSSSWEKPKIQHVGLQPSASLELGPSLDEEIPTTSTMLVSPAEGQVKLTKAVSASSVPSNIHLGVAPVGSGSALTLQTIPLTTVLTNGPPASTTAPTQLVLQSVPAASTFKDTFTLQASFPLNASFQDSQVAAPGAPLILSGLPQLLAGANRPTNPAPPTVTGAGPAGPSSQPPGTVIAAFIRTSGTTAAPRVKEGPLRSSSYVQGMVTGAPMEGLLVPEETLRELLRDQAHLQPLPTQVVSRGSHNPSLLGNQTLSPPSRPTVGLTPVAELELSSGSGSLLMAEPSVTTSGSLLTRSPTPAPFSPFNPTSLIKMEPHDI
CRX, sequence (O43186 whole entry): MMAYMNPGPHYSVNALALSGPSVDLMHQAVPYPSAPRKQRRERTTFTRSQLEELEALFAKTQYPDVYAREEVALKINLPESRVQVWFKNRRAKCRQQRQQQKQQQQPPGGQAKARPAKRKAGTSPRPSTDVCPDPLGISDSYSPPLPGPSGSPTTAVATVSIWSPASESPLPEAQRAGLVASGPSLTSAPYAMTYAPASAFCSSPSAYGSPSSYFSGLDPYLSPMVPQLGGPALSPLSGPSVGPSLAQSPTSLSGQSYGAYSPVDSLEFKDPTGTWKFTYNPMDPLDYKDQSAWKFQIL
HSF1, sequence (Q00613 whole entry): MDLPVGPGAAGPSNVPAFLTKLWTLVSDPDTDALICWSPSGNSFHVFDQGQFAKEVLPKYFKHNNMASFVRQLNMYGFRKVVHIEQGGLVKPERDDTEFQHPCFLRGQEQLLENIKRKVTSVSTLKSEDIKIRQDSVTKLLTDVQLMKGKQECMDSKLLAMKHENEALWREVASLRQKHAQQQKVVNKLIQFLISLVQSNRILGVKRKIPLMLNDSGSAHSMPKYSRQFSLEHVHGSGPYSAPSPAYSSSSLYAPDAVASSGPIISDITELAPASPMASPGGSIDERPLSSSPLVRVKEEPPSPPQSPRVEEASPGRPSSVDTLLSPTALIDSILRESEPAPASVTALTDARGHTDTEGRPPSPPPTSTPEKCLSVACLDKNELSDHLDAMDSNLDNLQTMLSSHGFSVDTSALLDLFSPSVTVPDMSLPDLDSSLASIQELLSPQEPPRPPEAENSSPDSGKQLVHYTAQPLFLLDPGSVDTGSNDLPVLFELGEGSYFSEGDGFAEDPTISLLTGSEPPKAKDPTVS

CAATCC
binding signal [1]: 1.17 fold enrichment (6-mer frequency, TF over GST control)
binding signal [2]: 1.12 fold enrichment (6-mer frequency, TF over GST control)
binding signal [3]: 1.37 fold enrichment (6-mer frequency, TF over GST control)
binding signal [4]: 1.11 fold enrichment (6-mer frequency, TF over GST control)
binding signal [5]: 1.19 fold enrichment (6-mer frequency, TF over GST control)
binding signal [6]: 1.19 fold enrichment (6-mer frequency, TF over GST control)
binding signal [7]: 1.38 fold enrichment (6-mer frequency, TF over GST control)
binding signal [8]: 1.3 fold enrichment (6-mer frequency, TF over GST control)
binding signal [9]: 1.6 fold enrichment (6-mer frequency, TF over GST control)
binding signal [10]: 1.19 fold enrichment (6-mer frequency, TF over GST control)
binding signal [11]: 1.25 fold enrichment (6-mer frequency, TF over GST control)
binding signal [12]: 1.2 fold enrichment (6-mer frequency, TF over GST control)
binding signal [13]: 1.22 fold enrichment (6-mer frequency, TF over GST control)
binding signal [14]: 1.4 fold enrichment (6-mer frequency, TF over GST control)
binding signal [15]: 1.16 fold enrichment (6-mer frequency, TF over GST control)
binding signal [16]: 1.21 fold enrichment (6-mer frequency, TF over GST control)
binding signal [17]: 1.19 fold enrichment (6-mer frequency, TF over GST control)
binding signal [18]: 1.22 fold enrichment (6-mer frequency, TF over GST control)
